# Measured values from ChEMBL document CHEMBL3988442, “University of Dundee, Small-Polar-MMV Screening Library” (2021).
# Molecular target: T1, Aspartate--tRNA(Asp/Asn) ligase (Mycobacterium tuberculosis (strain ATCC 25618 / H37Rv)) (UniProt P9WFW3)
# T1 sequence (whole entry): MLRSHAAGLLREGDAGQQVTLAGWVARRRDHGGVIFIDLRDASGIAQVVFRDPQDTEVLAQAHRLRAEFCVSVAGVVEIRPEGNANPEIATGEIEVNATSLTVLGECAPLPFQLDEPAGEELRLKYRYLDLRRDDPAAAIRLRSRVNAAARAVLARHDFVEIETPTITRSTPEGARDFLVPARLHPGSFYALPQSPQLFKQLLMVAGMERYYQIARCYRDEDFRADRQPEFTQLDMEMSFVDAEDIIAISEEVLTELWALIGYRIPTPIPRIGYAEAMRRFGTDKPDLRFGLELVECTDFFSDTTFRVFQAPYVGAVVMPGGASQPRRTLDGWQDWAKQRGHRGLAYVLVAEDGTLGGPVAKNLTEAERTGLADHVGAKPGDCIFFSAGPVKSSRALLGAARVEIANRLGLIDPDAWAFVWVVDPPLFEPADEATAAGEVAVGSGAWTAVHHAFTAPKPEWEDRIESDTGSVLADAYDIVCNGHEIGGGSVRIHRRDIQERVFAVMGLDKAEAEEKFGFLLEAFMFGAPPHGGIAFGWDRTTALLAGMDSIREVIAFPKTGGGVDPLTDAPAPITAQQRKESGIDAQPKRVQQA
# Test: Assay for Asp RNA synthetase-1 from Mycobacterium tuberculosis
# Assay type: functional
# Design: scale not given: in the data most compounds retested in dose-response had high values
# Settings: 30 µM
row,SMILES,Percent Effect [%]
1,O=C(COc1cccc(Br)c1)N1CCOCC1c1ncon1 (stereo not given),-0.929
2,COCC(=O)N1CCC2(CCN(Cc3ccccn3)CC2)CC1,6.21
3,Cc1ccc(NC(=O)NCCCc2n[nH]c(N)c2C#N)cc1,1.26
4,CC(O)CN1CCN(Cc2nnc(C3CC3)o2)CC1 (stereo not given),0.971
5,c1ccc2sc(CN3CCOC(Cn4cncn4)C3)nc2c1 (stereo not given),-5.32
6,CCc1cc(C(F)(F)F)c2c(C)nn(CC(=O)O)c2n1,-5.37
7,c1ccc(CN2CCc3nnc(CN4CCCCC4)n3CC2)nc1,3.71
8,CCn1cc(NC(=O)C2CCN(Cc3ccccc3C#N)CC2)cn1,1.7
9,CN(Cc1ccc(F)cc1)CC1(O)CCCN(CC(C)(C)C)C1=O (stereo not given),-0.167
10,Cc1cnn(CC2CCCN2CCc2nc3ccccc3c(=O)[nH]2)c1 (stereo not given),-3.23
11,CC1(C)Cc2ccccc2-c2nc(NCCO)[nH]c(=O)c21,3.08
12,O=C(NCC(F)F)N1CCC(n2ccc(C(F)(F)F)n2)CC1,-6.76
13,Cc1noc(C)c1CN(C)C(=O)NC1CCN(C2CC2)CC1,-2.46
14,O=C(c1cscn1)N1C[C@@H]2C[C@@H](c3nnc(C4CC4)o3)O[C@@H]2C1,1.21
15,O=C(NCC1CCOC1)c1csc(-c2cccc(Cl)c2)n1 (stereo not given),0.759
16,Cc1ccc(-c2nc(CN3CCn4c(nnc4C4CC4)C3)co2)cc1,-1.28
17,CCCNC(=O)Cn1nc(C(C)C)c2cnn(C(C)(C)C)c2c1=O,-6.33
18,Cn1cnnc1C1CCCN(C(=O)NCc2cc[nH]n2)C1 (stereo not given),4.95
19,O=C(c1cccnc1)N1C[C@@H]2CC[C@H](C1)N(Cc1cccc(Cl)c1F)C2,9.03
20,Cc1ccccc1N1CC2(CCN(S(=O)(=O)C3CC3)C2)CC1=O (stereo not given),-1.07

row,SMILES,Percent Effect [%]
1,O=C(c1cccnc1O)N(Cc1ccsc1)CC1CCCO1 (stereo not given),-1.37
2,COc1ccc2nnc(CCCC(=O)NCc3cccn3C)n2n1,-1.89
3,CC(C)c1ncncc1C(=O)NCCN1CCCS1(=O)=O,-2.86
4,CC(C)COC(C)C(=O)NCc1cc(F)cc(F)c1 (stereo not given),-4.79
5,Cn1cnnc1C1CCN(c2cncc(-n3cccn3)n2)CC1,0.324
6,COc1ccc(NC(=O)NCC(O)c2ccc(F)cc2F)c(OC)c1 (stereo not given),1.18
7,Cn1cc(C2CCCN2C(=O)CCCOc2ccc(F)cc2F)cn1 (stereo not given),-2.66
8,O=C(CC1CCCC1)N1CCCC(c2n[nH]c3nccnc23)C1 (stereo not given),-1.74
9,Cc1ncsc1CN1C[C@@H]2COC[C@]2(C(=O)NCC2CC2)C1,0.838
10,COCCNC(=O)c1sc(Nc2ccc(Cl)cn2)nc1C,-1.92
11,CSc1ccsc1C(=O)N1CCN(CC(C)(C)O)CC1,2.72
12,CCO[C@@H]1CCN(C(=O)c2ccc[nH]2)[C@@H]1Cc1cnn(C)c1,-1.78
13,Cc1noc(C(C)C)c1C(=O)NCc1cc(F)cc(F)c1,-4.07
14,Cc1cc(C)n(-c2cncc(NCCNC(=O)CC3CCCC3)n2)n1,0.268
15,CN1CCN(C(=O)NC2CC2)Cc2cccnc21,8.44
16,O=C(NCCCN1CCc2ccccc2C1)c1cccnc1O,-2.28
17,Cc1nc(C2CCCN2CC(=O)N(Cc2ccsc2)C2CC2)no1 (stereo not given),0.787
18,CC1=NN(c2ccc(C(=O)N3CCCC(n4ccnc4)C3)cc2)CC1 (stereo not given),1.08
19,Cn1c(CNc2c(F)cccc2-n2cccn2)cc(=O)n(C)c1=O,-0.864
20,O=C(NCc1nnc2ccccn12)N1CCc2sccc2C1,-2.69
